Assay results published in ChEMBL document CHEMBL3988442, “University of Dundee, Small-Polar-MMV Screening Library” (2021).
For part of these data: Results with a measured potency or affinity are listed apart.

How the values were obtained:
Parameters in all cases: scale not given: direction of the effect not stated beside the values
[1] = molecular target: Protein translocase subunit SecA (Escherichia coli (strain K12)) (UniProt P10408); assay: Assay to Identify E. coli SecA ATPase Inhibitors; type: functional; conditions: 30 µM
Chain of Protein translocase subunit SecA (Escherichia coli (strain K12)) (P10408 whole entry): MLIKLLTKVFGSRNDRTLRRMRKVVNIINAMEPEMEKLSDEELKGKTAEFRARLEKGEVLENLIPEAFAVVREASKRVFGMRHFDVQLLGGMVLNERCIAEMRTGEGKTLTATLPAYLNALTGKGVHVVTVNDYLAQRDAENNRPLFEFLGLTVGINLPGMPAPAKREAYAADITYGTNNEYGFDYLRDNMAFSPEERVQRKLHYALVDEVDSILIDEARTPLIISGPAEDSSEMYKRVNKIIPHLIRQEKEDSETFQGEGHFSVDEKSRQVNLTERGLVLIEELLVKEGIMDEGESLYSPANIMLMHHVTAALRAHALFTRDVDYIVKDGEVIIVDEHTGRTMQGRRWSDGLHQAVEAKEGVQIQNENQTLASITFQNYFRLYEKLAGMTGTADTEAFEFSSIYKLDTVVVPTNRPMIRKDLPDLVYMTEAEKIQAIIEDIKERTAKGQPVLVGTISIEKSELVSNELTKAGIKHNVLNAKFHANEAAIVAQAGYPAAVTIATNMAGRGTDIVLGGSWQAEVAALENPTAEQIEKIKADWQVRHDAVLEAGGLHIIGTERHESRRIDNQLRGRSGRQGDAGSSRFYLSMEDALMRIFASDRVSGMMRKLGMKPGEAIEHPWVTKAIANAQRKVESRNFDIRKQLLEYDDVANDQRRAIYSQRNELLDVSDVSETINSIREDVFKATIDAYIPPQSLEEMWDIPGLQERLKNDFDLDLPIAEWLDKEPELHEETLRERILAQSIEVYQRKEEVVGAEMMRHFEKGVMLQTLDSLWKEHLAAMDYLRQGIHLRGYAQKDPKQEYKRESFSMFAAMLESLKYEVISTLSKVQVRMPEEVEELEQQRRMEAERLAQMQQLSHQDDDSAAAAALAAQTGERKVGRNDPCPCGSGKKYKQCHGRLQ

[2] = molecular target: T1, Ubiquitin-activating enzyme e1, putative (Leishmania donovani (strain BPK282A1)) (UniProt E9BSI1); assay: Leishmania donovani Ubiquitin Activating Enzyme (LdE1); type: functional; conditions: 30 µM
T1 sequence (whole entry): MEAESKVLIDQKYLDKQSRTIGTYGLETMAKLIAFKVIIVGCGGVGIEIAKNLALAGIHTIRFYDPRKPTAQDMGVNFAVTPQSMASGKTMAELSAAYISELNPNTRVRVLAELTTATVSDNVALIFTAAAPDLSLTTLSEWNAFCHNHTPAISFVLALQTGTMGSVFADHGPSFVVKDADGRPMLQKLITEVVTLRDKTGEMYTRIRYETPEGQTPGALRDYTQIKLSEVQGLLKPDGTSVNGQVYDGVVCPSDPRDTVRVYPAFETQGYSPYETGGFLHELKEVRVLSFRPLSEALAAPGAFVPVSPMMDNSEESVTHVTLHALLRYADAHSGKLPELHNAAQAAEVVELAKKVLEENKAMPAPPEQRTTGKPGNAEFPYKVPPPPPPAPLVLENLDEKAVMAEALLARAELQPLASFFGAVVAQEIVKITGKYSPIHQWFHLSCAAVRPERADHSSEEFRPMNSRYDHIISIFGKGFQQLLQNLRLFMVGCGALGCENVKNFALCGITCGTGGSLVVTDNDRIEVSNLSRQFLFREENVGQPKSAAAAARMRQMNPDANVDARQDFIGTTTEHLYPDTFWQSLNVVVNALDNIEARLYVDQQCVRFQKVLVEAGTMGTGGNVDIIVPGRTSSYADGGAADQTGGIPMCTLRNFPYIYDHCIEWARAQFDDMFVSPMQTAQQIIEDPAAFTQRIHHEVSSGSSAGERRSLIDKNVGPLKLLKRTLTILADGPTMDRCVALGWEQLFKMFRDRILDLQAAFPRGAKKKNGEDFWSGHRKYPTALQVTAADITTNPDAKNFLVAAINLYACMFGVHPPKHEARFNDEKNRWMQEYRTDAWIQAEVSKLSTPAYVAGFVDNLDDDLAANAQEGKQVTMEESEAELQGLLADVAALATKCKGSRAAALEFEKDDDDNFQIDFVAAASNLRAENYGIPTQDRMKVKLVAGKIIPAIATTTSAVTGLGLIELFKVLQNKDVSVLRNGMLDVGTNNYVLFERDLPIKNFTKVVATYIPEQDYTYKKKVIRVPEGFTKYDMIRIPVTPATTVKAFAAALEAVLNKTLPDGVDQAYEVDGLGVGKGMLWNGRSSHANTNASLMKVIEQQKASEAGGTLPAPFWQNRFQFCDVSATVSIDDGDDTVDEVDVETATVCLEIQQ

[3] = molecular target: T2, Aspartate--tRNA(Asp/Asn) ligase (Mycobacterium tuberculosis (strain ATCC 25618 / H37Rv)) (UniProt P9WFW3); assay: Assay for Asp RNA synthetase-1 from Mycobacterium tuberculosis; type: functional; conditions: 30 µM; also: in the data most compounds retested in dose-response had high values
T2 sequence (whole entry): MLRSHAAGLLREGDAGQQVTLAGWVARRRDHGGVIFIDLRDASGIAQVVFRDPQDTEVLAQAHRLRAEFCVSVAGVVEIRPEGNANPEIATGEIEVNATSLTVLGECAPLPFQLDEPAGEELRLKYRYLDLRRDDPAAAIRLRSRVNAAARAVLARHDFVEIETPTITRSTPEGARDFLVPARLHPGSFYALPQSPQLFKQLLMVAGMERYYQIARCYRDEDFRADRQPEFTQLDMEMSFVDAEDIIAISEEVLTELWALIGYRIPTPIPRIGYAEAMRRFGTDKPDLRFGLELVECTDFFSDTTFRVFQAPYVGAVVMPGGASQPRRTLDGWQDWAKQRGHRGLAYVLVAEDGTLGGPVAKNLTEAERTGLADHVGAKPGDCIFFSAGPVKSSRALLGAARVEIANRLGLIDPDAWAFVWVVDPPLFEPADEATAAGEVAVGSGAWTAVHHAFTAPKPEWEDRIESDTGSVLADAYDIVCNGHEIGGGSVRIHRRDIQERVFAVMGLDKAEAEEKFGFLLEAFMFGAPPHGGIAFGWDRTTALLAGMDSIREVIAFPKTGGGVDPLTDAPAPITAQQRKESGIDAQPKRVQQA

[4] = molecular target: AMP-activated protein kinase, AMPK (Homo sapiens) (UniProt P54646+O43741+P54619+Q9UGJ0+Q9Y478+Q13131+Q9UGI9); assay: AMP-dependent Kinase enzyme assay. An in vitro enzyme assay that detects ADP turnover that is directly proportional to AMPK activity. This uses naive AMPK that is activated during the assay with MK-8722; type: functional; conditions: 30 µM
[5] = molecular target: Sialic acid-binding Ig-like lectin 9 (Homo sapiens) (UniProt Q9Y336); assay: Hs-Siglec9 ALPHAscreen SOP 20170721; conditions: 10 µM
Chain of Sialic acid-binding Ig-like lectin 9 (Homo sapiens) (Q9Y336 whole entry): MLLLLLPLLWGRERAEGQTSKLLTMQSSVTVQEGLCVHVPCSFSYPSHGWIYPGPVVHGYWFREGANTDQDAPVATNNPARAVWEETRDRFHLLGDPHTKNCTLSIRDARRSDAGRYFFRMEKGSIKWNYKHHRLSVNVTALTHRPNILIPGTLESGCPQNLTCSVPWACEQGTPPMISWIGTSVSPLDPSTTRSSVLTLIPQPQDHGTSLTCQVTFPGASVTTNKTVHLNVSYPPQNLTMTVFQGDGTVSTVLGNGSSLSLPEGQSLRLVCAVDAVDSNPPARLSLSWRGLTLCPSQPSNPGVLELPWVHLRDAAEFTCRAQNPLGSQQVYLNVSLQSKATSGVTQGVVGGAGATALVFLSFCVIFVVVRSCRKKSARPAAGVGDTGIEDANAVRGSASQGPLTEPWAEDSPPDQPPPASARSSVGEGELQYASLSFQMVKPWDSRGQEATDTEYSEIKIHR

[6] = tested on: Trypanosoma cruzi; assay: Trypanosoma cruzi phosphomannomutase and mannose-1-phosphate guanylyltransferase assay; type: functional; conditions: 10 µM
[7] = molecular target: T3, Arginase-2, mitochondrial (Homo sapiens) (UniProt P78540); assay: in vitro enzyme assay to detect the production of urea directly proportional to the activity of Arginase II; type: functional; conditions: 33.3 µM; also: in the data most compounds retested in dose-response had high values
T3 sequence (whole entry): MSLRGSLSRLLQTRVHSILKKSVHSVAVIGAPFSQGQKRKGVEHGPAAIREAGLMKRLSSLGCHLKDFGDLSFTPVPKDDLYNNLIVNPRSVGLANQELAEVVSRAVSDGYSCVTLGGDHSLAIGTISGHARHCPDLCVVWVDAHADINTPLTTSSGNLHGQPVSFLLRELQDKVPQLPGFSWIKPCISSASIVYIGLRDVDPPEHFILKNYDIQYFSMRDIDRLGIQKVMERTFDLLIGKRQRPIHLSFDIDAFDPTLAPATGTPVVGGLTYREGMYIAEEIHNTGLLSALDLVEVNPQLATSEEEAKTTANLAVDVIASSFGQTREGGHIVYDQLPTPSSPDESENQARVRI

[8] = molecular target: T4, Proteasome subunit beta (Trypanosoma cruzi) (UniProt O96673); assay: Trypanosoma cruzi proteasome chymotrypsin-like activity (TcProtChymo) assay.; also: in the data most compounds retested in dose-response had high values; type: functional; conditions: 9.37 µM
T4 sequence (whole entry): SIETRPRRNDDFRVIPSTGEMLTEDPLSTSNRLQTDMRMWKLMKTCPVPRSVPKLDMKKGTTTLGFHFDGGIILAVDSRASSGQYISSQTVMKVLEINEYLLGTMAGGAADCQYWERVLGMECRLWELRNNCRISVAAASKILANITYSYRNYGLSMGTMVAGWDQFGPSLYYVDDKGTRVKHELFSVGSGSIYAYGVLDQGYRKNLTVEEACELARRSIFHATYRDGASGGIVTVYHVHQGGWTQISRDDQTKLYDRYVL

[9] = species on record: Homo sapiens; assay: To identify inhibition of the IFN signalling (Jak-Stat) pathway via expression of an eGFP reporter gene under the control of an IFN-stimulated response element (ISRE) containing MxA promoter.; type: functional; conditions: 30 µM
[10] = molecular target: Shiga toxin 2 (Escherichia coli O157:H7) (UniProt P09385+P09386); assay: E. coli 0.157:H7 Shiga Toxin SOP - stx2 screening assay; type: functional; conditions: 30 µM
[11] = molecular target: T5, Tyrosyl-tRNA synthetase, putative (Trypanosoma cruzi (strain CL Brener)) (UniProt Q4DSP6); assay: Trypanosoma cruzi tyrosyl tRNA synthetase (TcYRS) _High Tyrosine SOP; type: functional; conditions: 30 µM; also: in the data most compounds retested in dose-response had high values
T5 sequence (whole entry): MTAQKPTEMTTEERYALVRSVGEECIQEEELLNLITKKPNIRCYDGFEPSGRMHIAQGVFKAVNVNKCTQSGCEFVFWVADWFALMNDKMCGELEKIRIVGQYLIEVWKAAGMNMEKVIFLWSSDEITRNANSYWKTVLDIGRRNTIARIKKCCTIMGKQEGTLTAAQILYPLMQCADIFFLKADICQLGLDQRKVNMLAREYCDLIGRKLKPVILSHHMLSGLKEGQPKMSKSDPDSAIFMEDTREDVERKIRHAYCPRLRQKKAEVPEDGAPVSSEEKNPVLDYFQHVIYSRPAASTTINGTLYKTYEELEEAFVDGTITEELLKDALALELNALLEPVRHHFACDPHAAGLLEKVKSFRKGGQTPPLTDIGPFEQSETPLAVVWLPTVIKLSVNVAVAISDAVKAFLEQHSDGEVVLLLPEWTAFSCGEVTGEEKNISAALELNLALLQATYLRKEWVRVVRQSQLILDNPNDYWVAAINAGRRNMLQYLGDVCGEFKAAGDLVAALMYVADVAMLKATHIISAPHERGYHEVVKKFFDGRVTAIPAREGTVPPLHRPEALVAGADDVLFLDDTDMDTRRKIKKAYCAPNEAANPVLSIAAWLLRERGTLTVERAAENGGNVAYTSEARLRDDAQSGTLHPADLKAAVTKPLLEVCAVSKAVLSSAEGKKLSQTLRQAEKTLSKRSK

[12] = molecular target: T5, Tyrosyl-tRNA synthetase, putative (Trypanosoma cruzi (strain CL Brener)); assay: Trypanosoma cruzi tyrosyl tRNA synthetase (TcYRS) SOP; type: functional; conditions: 30 µM
[13] = molecular target: Chromo domain-containing protein 1 (Saccharomyces cerevisiae (strain ATCC 204508 / S288c) (Baker's yeast)) (UniProt P32657); assay: ScCHD-1 Enzyme Inhibition Assay; type: functional; conditions: 30 µM; also: in the data most compounds retested in dose-response had high values
Chain of Chromo domain-containing protein 1 (Saccharomyces cerevisiae (strain ATCC 204508 / S288c) (Baker's yeast)) (P32657 whole entry, the tested form may be a part): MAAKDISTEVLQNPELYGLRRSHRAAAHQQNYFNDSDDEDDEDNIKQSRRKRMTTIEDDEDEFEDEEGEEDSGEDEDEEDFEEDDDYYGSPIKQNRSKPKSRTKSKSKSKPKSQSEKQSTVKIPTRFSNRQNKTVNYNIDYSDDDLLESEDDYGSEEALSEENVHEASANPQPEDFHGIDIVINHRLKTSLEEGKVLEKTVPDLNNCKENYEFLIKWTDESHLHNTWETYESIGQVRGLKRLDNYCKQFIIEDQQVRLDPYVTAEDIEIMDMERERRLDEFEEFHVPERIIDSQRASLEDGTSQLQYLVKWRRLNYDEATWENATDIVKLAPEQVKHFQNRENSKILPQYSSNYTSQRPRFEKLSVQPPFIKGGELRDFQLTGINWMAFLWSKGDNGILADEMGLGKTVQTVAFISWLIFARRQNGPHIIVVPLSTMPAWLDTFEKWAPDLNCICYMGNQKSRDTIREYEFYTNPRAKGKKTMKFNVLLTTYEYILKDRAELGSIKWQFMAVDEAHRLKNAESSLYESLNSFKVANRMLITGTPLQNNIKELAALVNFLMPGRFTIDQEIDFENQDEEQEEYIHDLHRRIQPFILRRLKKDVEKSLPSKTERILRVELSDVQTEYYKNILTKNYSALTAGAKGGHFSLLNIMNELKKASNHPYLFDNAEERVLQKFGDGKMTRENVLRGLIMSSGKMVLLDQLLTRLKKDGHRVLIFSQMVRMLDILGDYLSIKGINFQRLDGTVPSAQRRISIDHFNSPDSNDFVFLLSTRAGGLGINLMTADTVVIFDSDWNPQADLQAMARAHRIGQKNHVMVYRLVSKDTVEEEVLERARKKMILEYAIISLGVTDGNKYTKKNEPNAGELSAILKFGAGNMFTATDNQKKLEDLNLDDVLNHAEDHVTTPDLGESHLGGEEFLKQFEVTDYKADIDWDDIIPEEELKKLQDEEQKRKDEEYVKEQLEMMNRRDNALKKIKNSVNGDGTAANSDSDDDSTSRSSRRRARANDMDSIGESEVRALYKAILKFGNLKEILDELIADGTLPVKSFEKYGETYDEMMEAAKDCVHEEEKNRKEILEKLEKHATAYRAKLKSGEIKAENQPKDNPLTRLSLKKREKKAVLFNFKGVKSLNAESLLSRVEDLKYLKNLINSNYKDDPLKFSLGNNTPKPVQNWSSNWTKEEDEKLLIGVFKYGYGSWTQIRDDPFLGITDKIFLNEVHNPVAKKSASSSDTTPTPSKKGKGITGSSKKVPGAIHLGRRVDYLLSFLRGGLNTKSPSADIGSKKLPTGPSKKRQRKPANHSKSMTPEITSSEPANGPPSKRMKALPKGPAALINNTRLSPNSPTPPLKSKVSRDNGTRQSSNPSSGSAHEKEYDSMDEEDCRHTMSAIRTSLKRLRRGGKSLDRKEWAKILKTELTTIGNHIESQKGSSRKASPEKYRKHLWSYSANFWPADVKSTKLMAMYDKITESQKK

Compound | Percent Effect [1] [%] | Percent Effect [2] [%] | Percent Effect [3] [%] | Percent Effect [4] [%] | Percent Effect [5] [%] | Percent Effect [6] [%] | Percent Effect [7] [%] | Percent Effect [8] [%] | Percent Effect [9] [%] | Percent Effect [10] [%] | Percent Effect [11] [%] | Percent Effect [12] [%] | Percent Effect [13] [%]
CN(C)c1ncc2c(n1)C1(CCN(CC3CC3)C1)COC2 (configuration not stated) | 2.42 | 0 | 0.342 | 0.164 | 8.71 | -4.37 | 0.798 | 13.1 | -7.22 | -16.3 | 7.29 | 11.1 | -5.42
O=C(Nc1cccnc1)[C@H]1CN(Cc2nccs2)C[C@H]2OCC[C@@H]12 | -4.22 | 2.67 | -1.01 | 6.75 | -6.59 | -0.591 | -0.233 | 3.61 | 15 | -17.1 | -2.13 | -6.41 | 2.83
CCN1CCC(c2cncc(N(C)C)n2)CC1 | -1.04 | 13.3 | -2.49 | 1.31 | -3.05 | -2.76 | -3.96 | 13.5 | 6.71 | -7.25 | 3.19 | 11.5 | -4.48
O=C(Cc1ccccn1)N1CCN2C[C@H](Oc3cccc(F)c3)C[C@H]2C1 | -3.38 | 0 | 9.34 | 1.39 | -4.03 | 1.07 | -1.59 | 1.84 | 18.6 | -10.5 | -2.16 | -5.13 | -1.68
c1cnc(NC[C@@H]2CCC[C@@H]3CN(Cc4cc[nH]n4)C[C@@H]32)nc1 | -1.01 | 10.8 | -0.521 | -5.7 | -5.33 | 5.66 | 4.17 | 7.69 | 6.51 | -15 | 10.9 | 15.8 | -6.02
COc1c(Br)cc(Br)cc1CNC(C)Cn1cccn1 (configuration not stated) | -4.9 | 23.4 | 2.09 | 5.26 | -2.65 | -10.9 | -3.56 | 1.01 | 35.9 | 15.4 | 4.85 | 9.76 | -8.37
O=C1CSC(c2ccsc2)c2sccc2N1 (configuration not stated) | -4.83 | -57.3 | 4.27 | 7.24 | 10.3 | -3.34 | -4.4 | 7.21 | 6.1 | 5.43 | -1.06 | -2.56 | 106
O=C(NCC1CC1)[C@H]1C[C@@H]2[C@@H](C1)OCCN2Cc1cccnc1 | -2.08 | -5.33 | -0.291 | 6.97 | 0.812 | -1.93 | -52.5 | -2.73 | 9.72 | -7.08 | -1.04 | -5 | 4.12
CC(C)N1CCOCC2(CN(Cc3ccccn3)CCO2)C1 (configuration not stated) | -1.27 | 10.4 | 5.23 | 2.61 | -0.373 | -2.86 | 5.81 | 3.65 | 5.84 | -12.2 | 6.35 | 3.85 | -3.65
